# Screening data from PubChem BioAssay.
# IL1B secr inh = inflammasome signaling inhibition, IL-1 beta readout. hit rate 4.7% among 360,000. THP-1 LPS/ATP IL-1B secretion, AlphaLISA, 16 h; stronger effect = lower value. activity change, % at 57.5 µM. AID 743279; in the data active means activity change below about -50%; inconclusive means mostly about -30% to -49%; further: on the % scale 0 is the no-effect control and ±100 the full control effect
#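 Secreted IL-1B measured by AlphaLISA bead assay after 16 h compound exposure of THP-1 cells; compounds (final up to 57.5 uM) added 1 h before LPS (250 ng/mL) and ATP (1.25 mM) stimulation; lower signal means less secretion.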
# DRD3 antagonist = D3 dopamine receptor (human) antagonism; D3R cells, DiscoveRx beta-arrestin luminescence, antagonist mode; stronger effect = lower value; AID 652054; max response, negative = inhibition, %; hit rate 2.5% among 360,000; in the data active means max response below about -50%; inconclusive means no clear call, values can overlap the other calls; further: on the % scale 0 is the no-effect control and ±100 the full control effect
# Target sequence (P35462 whole entry, looked up): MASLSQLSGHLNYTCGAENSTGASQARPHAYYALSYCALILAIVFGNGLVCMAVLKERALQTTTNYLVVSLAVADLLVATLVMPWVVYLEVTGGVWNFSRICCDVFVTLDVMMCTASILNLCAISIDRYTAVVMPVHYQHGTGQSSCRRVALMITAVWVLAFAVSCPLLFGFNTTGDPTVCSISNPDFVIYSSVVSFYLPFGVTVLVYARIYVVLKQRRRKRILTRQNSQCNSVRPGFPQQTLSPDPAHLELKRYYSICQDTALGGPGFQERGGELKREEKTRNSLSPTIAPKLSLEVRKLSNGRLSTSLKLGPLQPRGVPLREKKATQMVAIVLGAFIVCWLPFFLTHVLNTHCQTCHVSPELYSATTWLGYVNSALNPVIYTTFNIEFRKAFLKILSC
#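 Cells plated overnight at 1500 cells/well, then exposed to library compounds with dopamine controls for 90 minutes at 37 degrees C. DiscoveRx reagent added for 30–60 minutes at room temperature; luminescence read, quantitative HTS format.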
# ClpP mod = qHTS Assay for Activators of ClpP; purified B. subtilis ClpP, FRET peptide cleavage, 20 min; AID 651965, 2013; ATP-dependent Clp protease proteolytic subunit (Bacillus subtilis (strain 168)), P80244; hit rate 1.9% among 340,000; Potency, µM (highest dose often 57.5 µM), inactives show at the top dose activity change, negative = active; active means well fitted falling curve with a large enough effect; inconclusive means small, poorly fitted or top-dose-only effect; inactive means no such curve, though single readings can be large or run the other way; further: potency means the concentration at half of the fitted maximal effect; the source files actives as falling curves though it sought activators and does not explain the sign; nearly all actives have a fitted effect of over 65% in size
# Target sequence (P80244 whole entry, looked up): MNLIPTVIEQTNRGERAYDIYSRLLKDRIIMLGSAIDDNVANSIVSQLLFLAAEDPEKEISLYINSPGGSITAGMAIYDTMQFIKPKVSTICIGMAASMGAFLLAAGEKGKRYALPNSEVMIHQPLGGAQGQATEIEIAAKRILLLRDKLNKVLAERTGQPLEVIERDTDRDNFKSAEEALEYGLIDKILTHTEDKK
#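 FRET quenching reversal measured ClpP activation: 10 microg/mL B. subtilis ClpP at pH 8 with the FRET-FV decapeptide, read at 430 nm after 320 nm excitation. The 20-min minus 0-min signal was scaled between DMSO/no-enzyme wells and ADEP (5.8 microM final).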
# DT40 TDP1 no CPT = qHTS for Inhibitors of human tyrosyl-DNA phosphodiesterase 1 (TDP1): qHTS in cells in absence of CPT. Potency, µM (series often up to 46.2 µM), without a hit: top-dose activity change, negative = growth inhibition, hits mostly inhibitors. DT40 Tdp1-/- hTDP1 cells, no CPT, ATP luminescence, 48 h. hit rate 15% among 420,000. AID 686978, 2013; further: potency means the concentration at half of the fitted maximal effect; on the % scale 0 is the no-effect control and ±100 the full control effect; nearly all actives have a fitted effect of over 55% in size
#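 Chicken DT40 Tdp1-/- cells complemented with human TDP1, screened without camptothecin (DMSO vehicle only), 400 cells/well. Compounds pin-transferred, cells incubated at 37 °C for at least 48 hr. Growth read as ATP-dependent luminescence (CellTiter-Glo, 30 min at RT).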
# DT40 TDP1 CPT = DT40-hTDP1 cell growth loss with CPT | Potency, µM (top dose mostly 46.2 µM), for the others: at the highest dose activity change, negative = growth inhibition, most hits filed as inhibitors | AID 686979 | hit rate 12% among 420,000 | chicken DT40 Tdp1-/-;hTDP1 cells + 20 nM CPT, ATP luminescence, 48 h; further: potency means the concentration at half of the fitted maximal effect; on the % scale 0 is the no-effect control and ±100 the full control effect; nearly all actives have a fitted effect of over 55% in size
#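 Chicken DT40 Tdp1-/- cells stably complemented with human TDP1 were seeded at 400 cells/well in medium containing 20 nM camptothecin, exposed to pin-transferred compounds, and grown at 37 °C for at least 48 hr. Viability was read as ATP luminescence.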
# D3 ag = agonists of human D3 dopamine receptor; P35462; D3R DiscoveRx beta-arrestin cells, luminescence, 90 min; max activation, %; hit rate 0.58% among 410,000; AID 652048; in the data active means max activation above about 30%; further: 0% is about no effect
#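 Agonist-mode cell screen: cells plated at 1500/well and incubated overnight at 37 °C, then exposed to library compounds for 90 min at 37 °C. Detection reagent was added for 30–60 min at room temperature, and luminescence was read.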
# An asterisk follows results filed as active; ? = inconclusive; . = no result given; ! = not confirmed by another sample; [ ] = remark or other dose. Rows were chosen to be rich in hits. Some 21% of all compounds tested hit in one or more screens of this group. Unless noted, the call rests on the fitted dose curve; in most records, active means well fitted inhibition curve with a large enough effect; inconclusive means small, poorly fitted or top-dose-only effect; inactive means flat fitted curve, though single readings scatter.
SMILES,IL1B secr inh,DRD3 antagonist,ClpP mod,DT40 TDP1 no CPT,DT40 TDP1 CPT,D3 ag
CCCN(C(=O)CSc1nc(C2CC2)n(-c2ccccc2)n1)C1CCS(=O)(=O)C1 (configuration not stated),-29,-4,-1%,17%,-3%,8
CCN(CC)S(=O)(=O)c1ccc(-c2cn3cc(Cl)ccc3n2)cc1,2,-18,.,18µM*,?,-6
Cc1ccccc1C(=O)N1CCc2cc(-c3nc(NC(=O)Cc4ccc5c(c4)OCO5)sc3C)ccc21,?,11,-10%,6.5µM*,7.3µM*,5
COc1ccc(C2(C)NC(=O)N(CC(=O)Nc3ccc(-c4nc5ccc(C)cc5s4)cc3)C2=O)cc1 (configuration not stated),-9,6,.,?,?,6
COc1ccc(/C(C)=N\Nc2nc(-c3ccccc3)cc(=O)[nH]2)cc1,10,4,137%,-15%,-18%,-2
Cc1cc(OCCCCCn2ccnc2)cc(C)c1Cl,-13,-11,.,13µM*,?,5
CCCCC(=O)O[C@H]1CC[C@H]2[C@@H]3CCc4cc(O)ccc4[C@H]3CC[C@]12C,7,45,-4%,?,?,12
COc1ccc(S(=O)(=O)Nc2ccc3c(c2)CCCN3S(=O)(=O)c2ccc(C)cc2)cc1F,.,.,-1%,21µM*,?,7
COc1cccc(C(=O)Nc2nc(C)cs2)c1,-15,5,2%,-13%,-18%,3
O=C(O)CCS(=O)(=O)c1nc(-c2cccs2)cc(C(F)(F)F)n1,-29,1,14µM*,15µM*,10µM*,-13
CC(=O)Nc1cccc(-c2ccnc3c2CC(C)(C(=O)Nc2ccc4c(c2)OCO4)O3)c1 (configuration not stated),44,1,-1%,0.65µM*,0.65µM*,-6
COc1cc(/C=N/OCC(=O)NC2CCCCC2C)ccc1OCc1ccc(Cl)cc1 (configuration not stated),?,3,15%,18µM*,18µM*,5
C[C@@]12C(=O)N(Cc3ccc(F)cc3)CC(=O)N1[C@H]1c3cc(Cl)ccc3OC[C@@H]1[C@@H]2c1ccccc1,?,2,-1%,18µM*,23µM*,-22
Cc1nc(NC(=O)CSc2nccn2C)sc1C(=O)N(C)C,-5,0,2%,-9%,10%,1
COc1ccc(C2c3c(ncn(CCN4CCOCC4)c3=N)Oc3ccc4ccccc4c32)cc1OC (configuration not stated),-87*,-2,-3%,?,?,-41
CCc1nc2ccc(C(=O)N3CCN(c4ccccc4F)CC3)cc2nc1CC,-11,6,?,5.8µM*!,21µM*,5
COc1ccccc1N1CCN(C(=O)c2cccc(Oc3ccccc3)c2)CC1,22,16,1%,-15%,-30%,0
CCC(C)n1c(SCc2ccc(C(C)(C)C)cc2)nc2ccsc2c1=O (configuration not stated),.,.,-1%,13µM*,13µM*,-4
Cc1ccc(O)c(C2=NNC(c3ccc(Cl)cc3)C2)c1 (configuration not stated),2,-5,-14%,?,?,-7
Cc1cccc(C(=O)N2CCC(=O)N([C@H](COCc3cccc(Cl)c3)Cc3ccccc3)CC2)c1,-11,18,2%,18µM*,23µM*,3
CCCCNCC(O)(c1ccc(Cl)cc1)c1ccc(Cl)cc1,-132*,-87*,.,23µM*,15µM*,-27
CCCCCC[C@@H](CCC)C(=O)O,.,.,.,-3%,13%,2
Cn1c(SCc2ccc(Br)cc2)nc2c(c1=O)SCC2,14,20,2%,16µM*,18µM*,10
COc1ccc(N(C(=O)/C=C\C(=O)Nc2ccc(Cl)cc2)C(C(=O)NCc2ccco2)c2ccc(C)cc2)cc1 (configuration not stated),.,.,-3%,18µM*,16µM*,1
CCOc1ccc(Br)cc1S(=O)(=O)Nc1ccc(C(=O)Nc2ccccc2OC)cc1,17,-51*,2%,-25%,-27%,-22
SMILES,IL1B secr inh,DRD3 antagonist,ClpP mod,DT40 TDP1 no CPT,DT40 TDP1 CPT,D3 ag
O=C(N/N=C\c1c[nH]c2ccccc12)c1ccc(O)cc1,-9,33,.,-13%,5%,0
Cc1nc(NC(=O)c2ccccc2)sc1Cc1ccc2c(c1)OCO2,-13,-6,.,?,?,0
CCCNC(=O)C1(C)CCCN(Cc2ccc(-c3ccccn3)cc2)C1 (configuration not stated),-14,-1,-3%,13µM*,16µM*,1
CN1Cc2c(N3CCOCC3)nc3sc(C#N)c(N)c3c2CC1(C)C,-23,47,.,?,-21%,0
Cc1ccc(OCCNC(=O)C2CC(=O)N(Cc3ccccc3)C2)cc1 (configuration not stated),20,4,-2%,0%,1%,5
Cc1ccc(-c2nn3c(C)nnc3c3ccccc23)cc1S(=O)(=O)NCc1ccco1,?,6,-9%,?,15µM*,3
O=C(NCCCn1ccnc1)c1cc(-c2ccncc2)nc2ccccc12,18,-13,.,-18%,6%,2
CC(C)=NNC(=O)CN1C(=O)NC2NC(=O)NC21 (configuration not stated),4,0,28µM*,-13%,4%,9
O=C(NCc1ccc(F)cc1)C1CCN(S(=O)(=O)c2ccc(Cl)cc2)CC1,-21,-2,.,?,3%,-5
CC(C)OC(=O)CSc1nc(N)c(C#N)c(-c2cccs2)c1C#N,23,11,?,?,?,29
CSc1ccc(CNc2nnnn2C)cc1,-19,-3,-1%,-1%,3%,46*
Cn1c(=O)c2c(nc(CN3CCN(C(=O)c4ccco4)CC3)n2CCCc2ccccc2)n(C)c1=O,10,-2,-2%,21µM*,?,1
Cc1oc(-c2ccccc2NC(=O)C2CCCO2)nc1CNC(=O)c1cc(F)c(F)cc1F (configuration not stated),.,.,.,-1%,-16%[9.04 µM],.
O=C(N/C(=C\c1ccc(Cl)cc1)C(=O)N1CCOCC1)c1ccc([N+](=O)[O-])cc1,27,0,.,-15%,-8%,2
COC(=O)CSC1=NS(=O)(=O)c2ccccc21,?,-26,-1%,2.3µM*,1.5µM*,9
Cc1cc(=O)n2ccccc2c1C#N,6,11,-15%,-11%,-10%,11
N#CCC1(O)C(=O)N(Cc2ccccc2)c2ccccc21 (configuration not stated),22,6,1%,1%,-16%,8
c1ccc(N2CCN(c3ccccc3)C2c2ccncc2)cc1,-69*,5,0%,-24%,-27%,2
CCOC(=O)N1CCC(NCCNC(=O)c2ccccc2)CC1,16,-73*,-1%,-10%,-6%,-2
